The assay concerns the target T1, Aspartate--tRNA(Asp/Asn) ligase (Mycobacterium tuberculosis (strain ATCC 25618 / H37Rv)) (UniProt P9WFW3).
T1 sequence (whole entry): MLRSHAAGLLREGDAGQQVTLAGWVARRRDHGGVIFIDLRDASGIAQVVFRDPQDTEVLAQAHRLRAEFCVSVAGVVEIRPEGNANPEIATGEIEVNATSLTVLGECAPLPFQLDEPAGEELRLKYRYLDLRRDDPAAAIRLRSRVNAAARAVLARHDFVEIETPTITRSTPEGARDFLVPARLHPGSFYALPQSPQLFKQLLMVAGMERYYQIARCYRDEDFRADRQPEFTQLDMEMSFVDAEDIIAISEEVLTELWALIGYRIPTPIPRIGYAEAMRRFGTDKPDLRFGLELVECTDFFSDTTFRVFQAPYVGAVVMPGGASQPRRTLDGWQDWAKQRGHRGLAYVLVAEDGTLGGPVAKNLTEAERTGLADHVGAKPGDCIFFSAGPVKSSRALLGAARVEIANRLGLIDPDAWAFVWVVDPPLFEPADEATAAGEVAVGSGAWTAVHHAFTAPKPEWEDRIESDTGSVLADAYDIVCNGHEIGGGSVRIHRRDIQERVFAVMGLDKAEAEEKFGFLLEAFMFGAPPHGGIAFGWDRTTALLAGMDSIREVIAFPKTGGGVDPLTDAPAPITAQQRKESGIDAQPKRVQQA
Nature of the assay: Assay for Asp RNA synthetase-1 from Mycobacterium tuberculosis. It is filed as functional. Further details: scale not given: in the data most compounds retested in dose-response had high values. As to conditions: 30 µM.
In the case of `NC(=O)c1ccc2c(c1)nc1n2CCN(Cc2ccco2)C1`, the Percent Effect is 6.41%. On to `CCCNC(=O)c1ccc(NC(=O)c2cccc(OCC)c2)cc1`, for which the Percent Effect was determined as 2.98%. Consider `CNc1cc2c(nn1)CCN(C(=O)c1ccc(-n3nccc3C)cc1)C2`, for which the Percent Effect is -2.02%.

Regarding `Cc1cnn(C2CCCN(C(=O)c3cnc4ccccc4n3)C2)c1` (stereo not given), the Percent Effect was 9.11%.

In the case of `Cc1ccccc1CCNC(=O)C1CC(=O)N(CC(F)(F)F)C1` (stereo not given), the Percent Effect worked out at 4.08%. For `COc1c(CNCCNC(=O)Cc2ccc(F)cc2)c(C)nn1C` the value was 1.84%; for `CC(C)(C)c1ncc(C(=O)NCCS(N)(=O)=O)s1`, -1.74%; for `CNS(=O)(=O)c1cccc(C(C)NCc2nccn2C(C)C)c1` (stereo not given), -2.07%. For the compound `O=C1CCCN1Cc1nnc2n1CCN(Cc1ccoc1)CC2`, the Percent Effect is 1.71%. For `COc1ccc(CCC(=O)N2CCCC2Cn2cc(C)cn2)cc1F` (stereo not given) the value was -1.15%; for `COCC1CN(C(=O)C2=CCCCC2)Cc2cnn(CC3CC3)c21` (stereo not given), 0.918%; for `O=C(c1cc2cc(F)ccc2[nH]1)N1CCC(Nc2cccnn2)CC1`, -0.116%.

As for `COC(=O)c1cccc(NC(=O)CCn2nc(-c3cccs3)oc2=O)c1`, the Percent Effect worked out at 1.89%.

On to `N#Cc1ccc(OCCOc2ccccc2C(=O)N2CCOCC2)cc1`, for which the Percent Effect stood at 8.62%. `CC(C)NC(=O)NCCCc1cc(N)n(-c2ccccc2)n1`: the Percent Effect was -8.28%. `c1cnnc(N2CCCC2CNCc2cnc(N3CCCC3)nc2)c1` (stereo not given): the Percent Effect stood at 0.626%. Take `CC(=O)Nc1nc(C2CCN(CC(N)=O)CC2)cs1`: the Percent Effect was -7.79%. For the compound `CCc1nnc(CNCC2CCCN2c2cccnn2)o1` (stereo not given), the Percent Effect was -1.12%. As for `O=S(=O)(NCC1(O)CCOc2ccccc21)c1ccc(Br)s1` (stereo not given), the Percent Effect amounted to 3.31%. For `Cc1cc(C)n(CCCNC(=O)[C@@H](C)NC(=O)OC(C)(C)C)n1` the value was 2.46%; for `COCC(=O)N1CCC2(CC1)CCN(Cc1ccccn1)C2=O`, 3.22%; for `CCc1nc(CCNC(=O)C2CCOC2)sc1C` (stereo not given), -2.83%. On to `Cc1noc(C(C)C)c1C(=O)NS(=O)(=O)c1ccc2c(c1)OCCCO2`, for which the Percent Effect came to 2.22%. As to `CCCc1n[nH]c(C2CN(CCn3cccn3)CCO2)n1` (stereo not given), the Percent Effect was determined as 3.43%.

With `COc1ccc(CNC(=O)Nc2cccnc2N2CCCC2)cc1O`, the Percent Effect is 0.235%. For `COCC1CN(CC2CC2)Cc2nn(C)cc21` (stereo not given) the value was 12.6%; for `O=S(=O)(Nc1cnn(C2CCOCC2)c1)c1ccc2c(c1)CCO2`, 0.452%. For `CN1CCN(C(=O)[C@H]2C[C@@H]3CCN(c4ncc(F)cn4)C[C@@H]3O2)CC1` the value was -1.43%; for `O=C(c1ccc[nH]1)N1CCC(c2nccn2Cc2ccncc2)CC1`, 5.61%; for `CC(C)(CNC(=O)OC(C)(C)C)NC(=O)C1CC(=O)N(C2CC2)C1` (stereo not given), 3.37%. Turning to `COc1cccc(CN(C)C(=O)Nc2ccc3c(c2)OCCO3)c1`, the Percent Effect stood at 16.5%. For the compound `Cc1ccc(N2CC3(CCN(C(=O)c4ccoc4)C3)C2)nn1`, the Percent Effect was -1.37%. `NC(=O)NCC(=O)N1C[C@H]2CC[C@@H]1CN(Cc1ccccc1)C2`: the Percent Effect came to 15.6%. `COc1cccc(CN(C)Cc2cccc(C#N)c2)c1OC`: the Percent Effect is -1.23%. For `Cn1ncc2c1NC(=O)CC2c1ccc(O)cc1` (stereo not given) the value was 0.0331%; for `CCCN1CCCn2nc(CNS(=O)(=O)c3cccc(C#N)c3)cc2C1`, -1.36%; for `Cc1[nH]c2ccccc2c1-c1ccnc(NC[C@H](O)CO)n1`, 0.691%. For `Cc1ccsc1-c1nnc(C2CCN(Cc3ccc(F)cc3)CC2)o1` the value was -1.86%. For `c1cnc(-c2nc(CNCCn3cccn3)cs2)nc1` the value was -1.5%; for `COC(=O)c1cccc(NC(=O)CN2CCN(S(C)(=O)=O)CC2)c1`, 1.93%.

Source of the values: ChEMBL document CHEMBL3988442, “University of Dundee, Small-Polar-MMV Screening Library” (2021).
